Experimental data from the supplement of paper PMC6555819.

Assays:
Test in all cases: PBM binding z-score (relative to random genomic background probes); higher = stronger binding; sequences stand for … in GC…GCGATTGACAGCGTAGAATGAAGG
[1] = test system: FXR:RXRa (NR concentration 270 nM, RXRa partner concentration 90 nM)
Method in brief: (§1)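 Regression normalization was applied to scanned fluorescence from custom Agilent 4×180K protein-binding microarrays. Before scanning, arrays were incubated 1 h with ligand-free nuclear receptor dimers, and binding was detected with antibodies against each partner (one per run). Binding z-scores use the random background probes as reference.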

[2] = test system: LXRa:RXRa (NR concentration 270 nM, RXRa partner concentration 90 nM)
Method in brief: as §1

[3] = test system: LXRa homodimer (NR concentration 270 nM)
Method in brief: as §1

[4] = test system: LXRb:RXRa (NR concentration 270 nM, RXRa partner concentration 90 nM)
Method in brief: as §1

[5] = test system: LXRb homodimer (NR concentration 270 nM)
Method in brief: as §1

[6] = test system: PPARa:RXRa (NR concentration 270 nM, RXRa partner concentration 90 nM)
Method in brief: as §1

[7] = test system: PPARg:RXRa (NR concentration 180 nM, RXRa partner concentration 90 nM)
Method in brief: as §1

[8] = test system: PPARg:RXRa 270nM:90nM, anti-RXR (NR concentration 270 nM, RXRa partner concentration 90 nM)
Method in brief: as §1

[9] = test system: PPARg:RXRa 30nM:10nM, anti-RXR (NR concentration 30 nM, RXRa partner concentration 10 nM)
Method in brief: as §1

[10] = test system: PPARg:RXRa 90nM:30nM, anti-RXR (NR concentration 90 nM, RXRa partner concentration 30 nM)
Method in brief: as §1

[11] = test system: PPARg:RXRa DBDmut IVT, anti-RXR (DBD mutation: RXRa K156A/R161A, NR concentration 270 nM, RXRa partner concentration 90 nM)
Method in brief: as §1

[12] = test system: PPARg:RXRa IVT, anti-PPARg (NR concentration 270 nM, RXRa partner concentration 90 nM)
Method in brief: as §1

[13] = test system: PPARg DBDmut:RXRa IVT, anti-PPARg (DBD mutation: PPARg1 K132A/R137A, NR concentration 270 nM, RXRa partner concentration 90 nM)
Method in brief: as §1

[14] = test system: PPARg DBDmut IVT, anti-PPARg (DBD mutation: PPARg1 K132A/R137A, NR concentration 270 nM)
Method in brief: as §1

[15] = test system: PPARg homodimer (NR concentration 180 nM)
Method in brief: as §1

[16] = test system: PXR:RXRa (NR concentration 270 nM, RXRa partner concentration 90 nM)
Method in brief: as §1

[17] = test system: PXR homodimer (NR concentration 270 nM)
Method in brief: as §1

[18] = test system: RARa:RXR (NR concentration 270 nM, RXRa partner concentration 90 nM)
Method in brief: as §1

[19] = test system: RARa homodimer (NR concentration 270 nM)
Method in brief: as §1

[20] = test system: RARb:RXRa (NR concentration 270 nM, RXRa partner concentration 90 nM)
Method in brief: as §1

| Sequence | PBM binding z-score [1] | PBM binding z-score [2] | PBM binding z-score [3] | PBM binding z-score [4] | PBM binding z-score [5] | PBM binding z-score [6] | PBM binding z-score [7] | PBM binding z-score [8] | PBM binding z-score [9] | PBM binding z-score [10] | PBM binding z-score [11] | PBM binding z-score [12] | PBM binding z-score [13] | PBM binding z-score [14] | PBM binding z-score [15] | PBM binding z-score [16] | PBM binding z-score [17] | PBM binding z-score [18] | PBM binding z-score [19] | PBM binding z-score [20] |
| --- | --- | --- | --- | --- | --- | --- | --- | --- | --- | --- | --- | --- | --- | --- | --- | --- | --- | --- | --- | --- |
| ACTAGCAAGCCAAGGGTCACTCAAGATTAGTCCG | 2.21 | 2.75 | 0.27 | 2.66 | -0.201 | 3.53 | 3.39 | 4.44 | 2.1 | 4.11 | -0.0877 | 1.46 | -0.235 | -0.0767 | 1.68 | 3.01 | 0.0127 | 3.79 | 0.419 | 3.11 |
| GCTATTAGTTGAAAGGGGAACCGAATGATTCTCG | 0.138 | 0.218 | -0.112 | -0.0843 | -0.157 | 0.798 | 1.19 | 3.07 | 1.25 | 2.62 | 0.8 | 0.272 | -0.324 | -0.088 | 0.558 | -0.107 | 0.237 | 0.154 | 0.912 | 0.185 |
| ACTAGCAGGCCAAGTTTGGATCACTCAAACAAAG | -0.476 | -0.653 | -0.239 | -0.541 | -0.521 | -0.385 | 0.154 | -0.662 | -0.693 | -0.835 | 0.238 | 0.181 | -0.895 | -0.495 | -0.574 | -0.494 | -0.612 | -0.608 | -0.518 | 0.165 |
| AGAACGAGGGCTATGAGTTGATAGCACGGGTGGC | -0.355 | -0.47 | -0.658 | -0.828 | -0.486 | -0.335 | 0.792 | 0.00243 | -0.297 | 0.151 | 0.434 | -0.14 | -0.172 | -1.35 | -0.607 | -0.351 | 0.0434 | -0.584 | 0.201 | -0.0296 |
| TTACCAAGGTGAGTTGAGGTCGTTGATCCAACTC | 1.28 | 2.03 | -0.25 | 1.39 | -0.831 | 2.06 | 0.352 | 0.682 | 0.292 | 0.637 | 0.767 | 1.95 | -0.517 | -0.489 | 0.402 | 4.83 | 0.689 | 2.24 | -0.309 | 1.54 |
| CCGAGTAGGTTATGGGGCATACAGGCAACGGTGA | 0.216 | 0.557 | -0.0431 | 0.599 | -0.226 | 2.3 | 3.69 | 4.52 | 2.65 | 4.38 | 2.66 | 3.61 | 0.382 | 0.114 | 1.1 | -0.123 | -0.0326 | -0.237 | 0.493 | 0.987 |
| CCGAGTAGGTTATGAGGCATTCAGGCAACGGTGA | -0.0177 | 0.0841 | -0.0523 | -0.158 | -0.156 | 1.02 | 1.3 | 2.22 | 0.331 | 1.44 | 2.79 | 2.1 | -0.794 | -0.318 | 0.571 | -0.101 | -0.42 | 0.567 | -0.00223 | 0.501 |
| GGAACGAGGGCAAGTTGTTAGCAGAGTTTGATGG | 0.972 | 0.498 | -0.221 | 0.541 | -0.646 | 1.84 | 0.863 | 1.04 | -0.161 | 0.479 | 3.77 | 2.94 | -0.421 | -0.269 | 0.194 | 0.979 | 0.561 | 0.459 | -0.28 | 2.78 |
| CGTCAAAGCTCAAGGTAACGTAACAGAAAGCAGC | -0.214 | -0.485 | -0.372 | -0.335 | -0.863 | -0.0672 | 0.521 | -0.193 | 0.0179 | 0.133 | 0.0198 | -0.221 | -1.47 | -0.249 | -0.421 | -0.257 | -0.303 | 0.0827 | -0.0827 | -0.0501 |
| ATCTCTAGGTAACCAAGTTCAGTAAATGCCGAAC | 0.686 | 1.04 | 1.15 | 1.1 | 0.894 | 1.29 | 0.842 | 1.1 | 0.556 | 0.989 | 3.43 | 2.97 | 1.54 | 2.29 | 1.32 | 2.05 | 1.79 | 1.07 | 0.775 | 1.2 |
| GCGACTGGGGCAAATCAGGTTACCATAAGGTTGG | 0.683 | 0.358 | -0.1 | 0.749 | -0.654 | 1.73 | 1.28 | 1.07 | -0.18 | 0.553 | 4.37 | 3.69 | -0.276 | -0.972 | 0.782 | 1.1 | -0.422 | 0.759 | -0.444 | 1.14 |
| ATCGAAATGTCGAAGGTGAGTATACCCACCCGAA | -0.36 | -0.333 | -0.285 | -0.254 | -0.151 | 0.29 | 0.913 | 0.538 | 0.133 | 0.522 | -1.11 | 0.391 | 0.818 | 0.244 | -0.161 | -0.253 | -0.511 | 0.116 | -0.269 | 0.495 |
| GGAACGAGGGGAAGTTGATAGCAGAGTTTGATGG | 0.0996 | -0.26 | -0.307 | -0.0221 | -0.185 | 0.0181 | 0.515 | 0.29 | -0.0775 | 0.258 | 1.12 | 0.62 | 0.337 | 0.547 | 0.593 | 0.111 | 0.308 | -0.228 | 0.391 | 0.243 |
| CGGACTAGGTCATCCAGGACAGTGAATACATTGA | 3.64 | 2.45 | 0.39 | 1.81 | -0.227 | 4.22 | 6.64 | 5.63 | 3.03 | 4.87 | 7.5 | 7.58 | 1.52 | 0.792 | 1.9 | 1.59 | 0.944 | 1.89 | 0.179 | 3.49 |
